Calls of active or inactive are those of the source. The calls were made as follows: active = hit-call score of the fitted dose curve at least 0.9, where 1 is the maximum; inactive = score below 0.9.
Experiment: ATG_TGFb_CIS: Attagene CIS-FACTORIAL HepG2 Assay for human Transforming Growth Factor (TGF) (AID 2282967)
Settings: HepG2 Attagene CIS TGFb reporter, mRNA transcription; actives raise or lower the signal
Experimental: ATG_CIS is a cell-based, multiplexed-readout assay that uses HepG2, a human liver cell line, with measurements taken at 24 hours after chemical dosing in a 24-well plate.ATG_TGFb_CIS is one of 52 assay component(s) measured or calculated from the ATG_CIS assay. It is designed to make measurements of mRNA induction, a form of inducible reporter, as detected with fluorescence intensity signals by Reverse transcription polymerase chain reaction (RT-PCR) and Capillary electrophoresis technology.Data from the assay component ATG_TGFb_CIS was analyzed into 1 assay endpoint. This assay endpoint, ATG_TGFb_CIS, was analyzed with bidirectional fitting relative to DMSO as the negative control and baseline of activity. Using a type of inducible reporter, measures of mRNA for gain or loss-of-signal activity can be used to understand the reporter gene at the transcription factor-level as they relate to the gene TGFB1. Furthermore, this assay endpoint can be referred to as a primary readout, because this assay has produced multiple assay endpoints where this one serves a reporter gene function. To generalize the intended target to other relatable targets, this assay endpoint is annotated to the growth factor intended target family, where the subfamily is transforming growth factor beta.
Human liver HepG2 cells are transiently transfected with multiple reporter transcription units (MRTUs) in 6-well plates using FuGene 6 reagent (Roche; 3 ml FuGene/1 mg DNA). The MRTU constructs are regulated by a cis-regulating element (promoter). […] A major difference between the CIS and TRANS system is that in CIS activities of endogenous TFs are measured, whereas the TRANS assay evaluates changes in activities of exogenous, chimeric NR-Gal4 proteins. […] At the end of 24 hour incubation, total RNA was isolated using TriZol reagent (Invitrogen). The isolated RNA is then reverse-transcribed using oligo(dT) primer and Mo-MLV reverse transcriptase (Invitrogen) with DNAse I (Ambion) treatment for 30 min. The one-tenth of the produced cDNA was amplified by PCR using Taq DNA polymerase (Invitrogen) and two reporter sequence-specific primers. The PCR products were fluorescently labeled by primer extension with 6-arboxyfluorescein (6-FAM) 5'-labeled reporter sequence-specific primer (2 min at 95 C, 20 s at 68 C and 10 min at 72 C) and these products were digested with 5U of HpaI (New England Biolabs) for 2h at 37 C. The fragments were purified using Qiaquick PCR columns (Qiagen), analyzed on an ABI 3130xL genetic analyzer (Applied Biosystems) with peak positions identified by using a set of X-rhodamine (ROX)-labeled MapMarker1000 molecular weight standards (BioVentures). The raw capillary electrophoresis data was processed using Attagraph software (Attagene).
For `CCCSP(=O)(OCC)Oc1ccc(Br)cc1Cl` (stereo not given), the outcome was “inactive”. With `COc1cccc(C(=O)NN(C(=O)c2cc(C)cc(C)c2)C(C)(C)C)c1C` the outcome was “inactive”. For `COP(=O)(OC)C(O)C(Cl)(Cl)Cl` (stereo not given), the outcome was “inactive”. For `CCOC(=O)COc1cc(-c2nn(C)c(OC(F)F)c2Cl)c(F)cc1Cl`, the outcome was “inactive”. For `CN1COCN(Cc2cnc(Cl)s2)C1=N[N+](=O)[O-]`, the outcome was “inactive”. For `C[Si](Cn1cncn1)(c1ccc(F)cc1)c1ccc(F)cc1`, the outcome was “inactive”. For `CCc1cccc(C)c1N(C(=O)CCl)C(C)COC` (stereo not given), the outcome was “inactive”. With `Cc1cc(C2CC2)nc(Nc2ccccc2)n1` the AC50 was 50 µM (active). In the case of `CCOP(=S)(OCC)Oc1cc(C)nc(C(C)C)n1`, the outcome is reported as “inactive”. With `CCc1cnc(C2=NC(C)(C(C)C)C(=O)N2)c(C(=O)O)c1` (stereo not given) the outcome was “inactive”. For `COP(=O)(OC)SCn1c(=O)oc2cc(Cl)cnc21`, the outcome was “inactive”. For `C#CC(C)(C)NC(=O)c1cc(Cl)cc(Cl)c1`, the outcome was “inactive”. With `CC(C)N(C(=O)SCC(Cl)=C(Cl)Cl)C(C)C` the outcome was “inactive”. For `FC(F)C(F)(F)OCC(Cn1cncn1)c1ccc(Cl)cc1Cl` (stereo not given), the outcome was “inactive”. In the case of `CCOP(=O)(SC(C)CC)N1CCSC1=O` (stereo not given), the outcome is reported as “inactive”. For `COP(=O)(OC)OC(Br)C(Cl)(Cl)Br` (stereo not given), the outcome was “inactive”. In the case of `CCOP(=S)(OCC)Oc1ccc([N+](=O)[O-])cc1`, the outcome is reported as “inactive”. In the case of `CC1=NNC(=O)N(/N=C/c2cccnc2)C1`, the outcome is reported as “inactive”. For `CCNc1nc(Cl)nc(NC(C)(C)C#N)n1`, the outcome was “inactive”. For `CCCOc1nn(C(=O)NS(=O)(=O)c2ccccc2C(=O)OC)c(=O)n1C`, the outcome was “inactive”. In the case of `CNc1cnn(-c2cccc(C(F)(F)F)c2)c(=O)c1Cl`, the outcome is reported as “inactive”. With `COP(=O)(NC(C)=O)SC` (stereo not given) the outcome was “inactive”. With `CC(C)[C@H](C(=O)O[C@H](C#N)c1cccc(Oc2ccccc2)c1)c1ccc(Cl)cc1` the outcome was “inactive”. In the case of `CCCCSP(=O)(SCCCC)SCCCC`, the outcome is reported as “inactive”. With `CCOP(=S)(OCC)Oc1ccc2c(C)c(Cl)c(=O)oc2c1` the outcome was “inactive”. For `CCC(=O)Nc1ccc(Cl)c(Cl)c1`, the outcome was “inactive”. In the case of `CCC(CC)Nc1c([N+](=O)[O-])cc(C)c(C)c1[N+](=O)[O-]`, the outcome is reported as “inactive”. For `CCCCOC(=O)c1ccccc1C(=O)O`, the outcome was “inactive”. With `C#CCC1=C(C)C(OC(=O)C2C(C=C(C)C)C2(C)C)CC1=O` (stereo not given) the outcome was “inactive”. With `CC1(C(=O)Nc2ccc(O)c(Cl)c2Cl)CCCCC1` the outcome was “inactive”. For `CCCOCC(=Nc1ccc(Cl)cc1C(F)(F)F)n1ccnc1`, the outcome was “inactive”. In the case of `CNC(=O)ON=C(C)SC`, the outcome is reported as “inactive”. For `S=C1NCCN1`, the outcome was “inactive”. In the case of `Cc1nn(-c2cc(NS(C)(=O)=O)c(Cl)cc2Cl)c(=O)n1C(F)F`, the outcome is reported as “inactive”. With `O=c1ccc(=O)[nH][nH]1` the outcome was “inactive”. In the case of `CCOP(=O)(OCC)Oc1cc(C)nc(C(C)C)n1`, the outcome is reported as “inactive”. In the case of `N#CSCSC#N`, the outcome is reported as “inactive”. In the case of `CON=C(C(=O)OC)c1ccccc1CON=C(C)c1cccc(C(F)(F)F)c1`, the outcome is reported as “inactive”. For `COc1cc(OC)nc(Sc2cccc(Cl)c2C(=O)O)n1`, the outcome was “inactive”. For `Cc1ccn2nc(S(=O)(=O)Nc3c(F)cccc3F)nc2n1`, the outcome was “inactive”.
